# High-throughput results: PubChem BioAssay, National Center for Advancing Translational Sciences (NCATS)
# Most compounds without a hit are left out; they make up all but 12% or so of the library.
# AmpC inh detg – blocks E. coli AmpC beta-lactamase in detergent assay | AmpC hydrolysis of nitrocefin, absorbance 480 nm, 0.01% Triton | P00811 | actives 0.041% (n = 370,000) | Potency, µM (titrated, usually from 114 µM), for inactives: at the top dose activity change, negative = inhibition, most hits filed as inhibitors;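 further: 0% = no-compound wells and -100% = no-enzyme wells; nearly all actives have a fitted effect of over 25% in size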
# Target sequence (P00811 whole entry, looked up): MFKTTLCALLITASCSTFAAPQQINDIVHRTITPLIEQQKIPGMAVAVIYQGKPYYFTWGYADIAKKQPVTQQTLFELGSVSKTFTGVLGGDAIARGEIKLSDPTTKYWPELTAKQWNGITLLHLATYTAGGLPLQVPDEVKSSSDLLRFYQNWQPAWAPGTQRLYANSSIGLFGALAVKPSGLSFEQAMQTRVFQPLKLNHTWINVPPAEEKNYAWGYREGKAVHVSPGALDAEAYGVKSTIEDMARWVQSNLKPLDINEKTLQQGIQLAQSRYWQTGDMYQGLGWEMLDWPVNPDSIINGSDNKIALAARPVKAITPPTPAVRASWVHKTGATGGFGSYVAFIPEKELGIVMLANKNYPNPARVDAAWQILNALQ
#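 AmpC (5.3 nM in the dispensed reagent) in 20 mM phosphate pH 7.0 with 0.01% (detergent screen) or 0.0001% Triton X-100 was preincubated with compounds for 15 min at room temperature. Nitrocefin was then added from an 800 uM solution, and hydrolysis was followed at 480 nm.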
# AmpC no deterg – blocks E. coli AmpC beta-lactamase in detergent-free assay; Potency, µM (series often up to 57.1 µM), inactives show top-dose activity change, negative = inhibition, most hits filed as inhibitors; AmpC nitrocefin hydrolysis, absorbance 480 nm, 0.0001% Triton; AID 485341; actives 0.52% (n = 330,000);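 further: plate controls were no compound for no effect and no enzyme for full effect; nearly all actives have a fitted effect of over 20% in size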
#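 20 mM phosphate pH 7.0 + 0.01% (detergent screen) or 0.0001% Triton X-100; 5.3 nM AmpC reagent; cpd preinc 15 min RT; nitrocefin (800 uM stock) to start; A480 q20 s × 4 min; Activity was normalised to no-enzyme and no-compound control wells.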
# Sm TGR inh – blocks Schistosoma mansoni thioredoxin glutathione reductase. actives 3% (n = 360,000). purified TGR, DTNB reduction, TNB absorbance 405 nm. Q962Y6. Potency, µM (top dose mostly 114 µM), for inactives: at the top dose activity change, negative = inhibition, actives largely listed as inhibitors; further: on the % scale 0 is the no-effect control and ±100 the full control effect; nearly all actives have a fitted effect of over 60% in size
#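 TGR 20 nM + NADPH 100 uM (dispensed conc.), cpd preinc 15 min RT; start with NADPH (500 uM addition) then DTNB (15 mM addition). Kinetic TNB absorbance, 405 nm filter. Four-parameter Hill fit across titration.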
# Pf growth 96h – P. falciparum growth inhibition at 96 hours; P. falciparum luciferase reporter growth, 96 h; AID 504834; actives 6.9% (n = 320,000); Potency, µM (top dose mostly 28.7 µM), for inactives: at the top dose activity change, negative = inhibition, hits mostly inhibitors; further: on the % scale 0 is the no-effect control and ±100 the full control effect
#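 P. falciparum expressing integrated firefly luciferase, in erythrocytes at 2% hematocrit, 0.05% parasitemia, incubated with compounds 96 h at 37 C, 5% CO2. Growth inhibition read as loss of luminescence; two-generation exposure targets delayed-death apicoplast inhibitors.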
# SARS PLP yeast – SARS-CoV PLP inhibition in yeast. Potency, µM (highest dose often 32.9 µM), for the others: at the highest dose activity, positive = growth rescue, usual class: activators. S. cerevisiae expressing SARS-CoV PLpro, growth rescue. actives 0.19% (n = 330,000); calls by dose curve; further: 0% is about no effect; nearly all actives have a fitted effect of over 55% in size
# Pf growth 48h – inhibits P. falciparum growth in the first generation, 48 h; AID 504832; actives 5.9% (n = 310,000); P. falciparum luciferase growth in erythrocytes, 48 h; Potency, µM (doses to about 28.7 µM), for the others: at the highest dose activity change, negative = inhibition, most hits filed as inhibitors; further: on the % scale 0 is the no-effect control and ±100 the full control effect
#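 Luciferase-expressing P. falciparum in infected erythrocytes (2% hematocrit, 0.1% parasitemia final) in RPMI 1640/0.5% Albumax were exposed to compound for 48 hours at 37 C, 5% CO2; growth read as luminescence.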
# Starred values were filed as active, the others as inactive; ? = inconclusive; / = no result given. Unless noted, the call rests on the fitted dose curve; in most records, active means well fitted curve in the direction sought with a large enough effect; inconclusive means small, poorly fitted or top-dose-only effect, or another doubt; inactive means no such curve, though single readings can be large; an effect the other way counts as inactive or inconclusive. Potency means the concentration at half of the fitted maximal effect.
SMILES,AmpC inh detg,AmpC no deterg,Sm TGR inh,Pf growth 96h,SARS PLP yeast,Pf growth 48h
N#Cc1cccc(NC(=O)c2cncn2-c2ccccc2)c1,-6%,-17%,-7%,15%,5%,2%
CCOC(=O)C1(N(CC)CC)Sc2cc(C)ccc2NC1=O (centres undefined),?,-55%,13%,5.9µM*,-11%,?
O=C(CN1C(=O)/C(=C/c2ccco2)SC1=S)NC1CCS(=O)(=O)C1 (centres undefined),?,-27%,20µM*,?,-11%,22%
COc1ccccc1CNC(=O)C(=O)NCC1CCCO1 (centres undefined),-4%,-12%,1%,5.9µM*,16%,54%
N#Cc1c(/N=C/c2ccccc2)oc(-c2ccccc2)c1-c1ccccc1,?,-33%,3%,-18%,6%,?
COc1ccc(NC(=O)c2cc(S(=O)(=O)N3CCCC(C)C3)cn2C)c(OC)c1 (centres undefined),-1%,/,1%,/,/,/
Cc1cc(C)c(NC(=O)c2nc3ccccc3nc2N2CCCCC2)c(C)c1,6%,/,5%,/,/,/
CC(C)(C)c1ccc(C(=O)Nc2ccc(CC(=O)O)cc2)o1,-1%,-18%,-6%,2.3µM*,10%,/
COc1ccc(C(=O)C2CCCN(Cc3cnc(N4CCCC4)s3)C2)cc1OC (centres undefined),8%,72%,1%,?,0%,?
CCOC(=O)c1c(S(=O)(=O)N2CCCC(C(=O)Nc3cccc(C#N)c3)C2)c(C)n(C)c1C (centres undefined),5%,/,-2%,/,/,/
CCNc1nc(NC(C)CC)nc(Oc2ccc(=O)[nH]n2)n1 (centres undefined),2%,-17%,5%,/,1%,8%
CCOC1OC(=O)C(Cl)=C1Nc1ccc(C)cc1C (centres undefined),-12%,-2%,-20%,2.3µM*,2%,?
COc1ccc(CNC(=S)Nc2ccccc2-c2ccccc2)cc1,-9%,-37%,3%,8.3µM*,-11%,?
O=C(c1ccc2c(c1)N(Cc1ccc(F)cc1)CCS2)N1CCN(c2ccccc2)CC1,11%,/,0%,/,/,/
CCn1c(=O)n(CC)c2cc(N3CCCC3)c(NC(=O)c3cccc(OC)c3)cc21,2%,87%,?,0.74µM*,-5%,?
COc1ccc(-c2nc(C#N)c(NCc3ccco3)o2)cc1,7%,-18%,-1%,39%,-1%,110%
O=c1nc2n(c3cc(Cl)c(S(=O)(=O)N4CCOCC4)cc13)CCCCC2,?,-14%,2%,9.3µM*,2%,-17%
COc1ccccc1NC(=O)Cc1noc(CN(C)Cc2cccs2)n1,7%,-6%,-4%,5.9µM*,2%,-22%
CCN(CCNC(=O)C1CCN(S(=O)(=O)c2cccc3cccnc23)CC1)c1ccccc1,-3%,26%,-3%,-19%,-4%,6.6µM*
Cc1ccc(C(NC(=O)Nc2ccccn2)C(Cl)(Cl)Cl)cc1F (centres undefined),-10%,-32%,-3%,13µM*,8%,?
COc1cc2c(cc1OC)CN(C(=O)c1ccc([N+](=O)[O-])o1)CC2,-1%,4%,28µM*,4.1µM*,-4%,?
CCc1ccccc1NC(=O)N(C)CCc1c(C)nn(C)c1C,7%,/,3%,/,/,/
